Source: PubChem (National Center for Advancing Translational Sciences (NCATS))
TDP-43 yeast inh: TDP-43 toxicity inhibition in yeast; 410,000 compounds, 1.8% hits; Potency, µM (highest dose often 46.1 µM), for the others: at the top dose growth rescue (activation), actives largely listed as activators; TDP-43 expressing yeast growth rescue, BacTiter-Glo, 24 h; further: % of control where 0% means no effect; nearly all actives have a fitted effect of over 50% in size
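Cell-based yeast growth screen: TDP-43 expression induced in galactose, inoculum OD600=0.02 after raffinose pregrowth to mid-log. Read-out BacTiter-Glo luminescence at 24 hr, 30 deg C; inhibition of toxicity seen as signal increase.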
aSyn rescue: inhibitors of alpha-synuclein toxicity in yeast; Yeast expressing alpha-synuclein, growth rescue, BacTiter-Glo, 24 h; 370,000 compounds, 0.14% hits; Potency, µM (series often up to 46.1 µM), for inactives: at the top dose growth rescue (activation), actives largely listed as activators; further: % of control where 0% means no effect; nearly all actives have a fitted effect of over 65% in size
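Galactose-induced alpha-syn yeast (OD600=0.02, raffinose-pregrown) + pinned cpd, 24 hr, 30 deg C; growth by BacTiter-Glo luminescence. Growth restoration scores as activation.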
Abeta yeast res: A-beta toxicity reversal in yeast; yeast expressing A-beta42, growth rescue, OD600, 48 h; response scale: 0% DMSO, 100% iron-clioquinol control; 410,000 compounds, 0.063% hits; AID 1347071; Potency, µM (highest dose often 46.1 µM), actives largely listed as activators; further: nearly all actives have a fitted effect of over 55% in size
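Yeast growth medium received pinned compounds, then yeast cells expressing toxic A-beta were added; plates incubated at 30 C for 48 hr. Growth read as absorbance at 600 nm, normalized to DMSO and equimolar FeCl3 plus clioquinol controls.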
FUS yeast rescue: FUS proteinopathy suppression in yeast; 390,000 compounds, 0.24% hits; S. cerevisiae FUS-expressing, growth rescue, OD600, 24 h; AID 1347120; Potency, µM (highest dose often 76.6 µM), actives largely listed as activators;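 further: plate controls were DMSO vehicle for no effect and reference control for full effect; nearly all actives have a fitted effect of over 55% in size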
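Cultures pregrown in 2.5% raffinose medium are shifted to minimal medium containing 2% galactose to express toxic FUS. Compounds are tested at several concentrations. After 24hr at 30C, growth is quantified at 600 nm absorbance.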
* marks the source's active call; other numbers are inactive results; ! = not confirmed by another sample. In the library only some 2.1% were active in any assay of this set; here they are far more common. The call rests on the fitted dose curve; in most records, active means well fitted curve in the direction sought with a large enough effect; inconclusive means small, poorly fitted or top-dose-only effect, or another doubt; inactive means no such curve, though single readings can be large; an effect the other way counts as inactive or inconclusive. Potency means the concentration at half of the fitted maximal effect.

How did Cc1cccc(N2CCN(C(=O)CSc3ccsc3[N+](=O)[O-])CC2C)c1 (stereo unspecified) do in these assays?
TDP-43 yeast inh: 18µM*; aSyn rescue: 9%; Abeta yeast res: inconclusive; FUS yeast rescue: inactive

Results for COc1cccc(C(=O)Cn2c(=O)n(CC3CCCO3)c(=O)c3ccccc32)c1 (stereo unspecified) ?
TDP-43 yeast inh: -1%; aSyn rescue: 7%; Abeta yeast res: inactive; FUS yeast rescue: inactive

Results for CCOC(=O)[C@@H]1[C@H]2COc3ccc(Br)cc3[C@@H]2N2C(=O)N(c3ccccc3)C(=O)[C@@]12C ?
TDP-43 yeast inh: 35µM*; aSyn rescue: inconclusive; Abeta yeast res: inactive; FUS yeast rescue: inactive

Results for CN(CC1COc2ccccc2O1)C(=O)CCNS(=O)(=O)c1ccc(F)c(Cl)c1 (stereo unspecified) ?
TDP-43 yeast inh: 22µM*; aSyn rescue: 2%; Abeta yeast res: inconclusive; FUS yeast rescue: inactive

How did Fc1cccc(CSc2ccc3nnc(-c4cccnc4)n3n2)c1 do in these assays?
TDP-43 yeast inh: 16µM*; aSyn rescue: 9%; Abeta yeast res: inconclusive; FUS yeast rescue: inactive

What do the screens show for `O=C(CCC1CCCCC1)Nc1ccccc1-c1ccccc1`?
TDP-43 yeast inh: 14µM*; aSyn rescue: -10%; Abeta yeast res: inactive; FUS yeast rescue: inactive

Results for O=C(c1ccccn1)N1N=C2/C(=C/c3ccc(F)cc3)CCCC2C1c1ccc(F)cc1 (stereo unspecified) ?
TDP-43 yeast inh: -4%; aSyn rescue: 1%; Abeta yeast res: inactive; FUS yeast rescue: inactive

Results for COc1ccc(N2CCN(C(=O)CSc3nc4ccccc4nc3Cc3ccc(Cl)cc3)CC2)cc1 ?
TDP-43 yeast inh: -6%; Abeta yeast res: inactive; FUS yeast rescue: 32µM*

How did COC(=O)C1CCN(S(=O)(=O)CCNC(=O)c2cccc(OC)c2)CC1 do in these assays?
TDP-43 yeast inh: 20%; aSyn rescue: 2%; Abeta yeast res: inactive

Results for COc1ccc(CCNS(=O)(=O)c2cn(C)cn2)cc1OC ?
TDP-43 yeast inh: -15%; aSyn rescue: -14%; Abeta yeast res: inactive; FUS yeast rescue: inactive

What do the screens show for `C/C(=N\NC(=O)Cc1ccc(O)cc1)c1cccnc1`?
TDP-43 yeast inh: -7%; aSyn rescue: -6%; Abeta yeast res: inactive; FUS yeast rescue: inactive

What do the screens show for `O=C(Cc1cccs1)N(Cc1cccs1)C1(C(=O)NC2CCCC2)CCCCC1`?
TDP-43 yeast inh: 20µM*; aSyn rescue: 0%; Abeta yeast res: inactive; FUS yeast rescue: inactive

Results for CCOC(=O)c1c(-c2cccc([N+](=O)[O-])c2)csc1NC(=O)C1CC1 ?
TDP-43 yeast inh: 20%; aSyn rescue: 5%; Abeta yeast res: inactive; FUS yeast rescue: inactive

Results for c1coc(-c2nnc3sc(C4CCCCC4)nn23)c1 ?
TDP-43 yeast inh: 18µM*; aSyn rescue: -15%; Abeta yeast res: inactive; FUS yeast rescue: inactive

How did COC(=O)N[C@@H]1C[C@H]2[C@@H]3CC[C@H]4C[C@@H](OC)CC[C@]4(C)[C@H]3CC[C@@]12C do in these assays?
TDP-43 yeast inh: 28µM*; aSyn rescue: -18%; Abeta yeast res: inactive; FUS yeast rescue: inactive

Results for Clc1ccccc1OCc1nn2c(-c3ccncc3)nnc2s1 ?
TDP-43 yeast inh: 11%; aSyn rescue: -10%; Abeta yeast res: inactive; FUS yeast rescue: inactive

Results for CCCCOc1ccc(C2OC34CCCCC3C(C#N)(C#N)C2(C#N)C(=N)O4)cc1 (stereo unspecified) ?
TDP-43 yeast inh: 19%; aSyn rescue: 1%; Abeta yeast res: inactive; FUS yeast rescue: inactive

How did COc1ccc(NC(=S)NC(C)Cc2cccs2)cc1 (stereo unspecified) do in these assays?
TDP-43 yeast inh: inconclusive; aSyn rescue: 1%; Abeta yeast res: inconclusive; FUS yeast rescue: inactive

Results for CCOC(=O)CNC(=O)CSc1nc(-c2ccc(OC)cc2)ns1 ?
TDP-43 yeast inh: 25µM*; aSyn rescue: 17%; Abeta yeast res: inactive; FUS yeast rescue: inactive

What do the screens show for `COc1ccc([C@H]2CC(=O)C=C(c3cc(Cl)ccc3C)C2)cc1`?
TDP-43 yeast inh: 20µM*; aSyn rescue: 14%; Abeta yeast res: inconclusive; FUS yeast rescue: inactive

How did COc1ccc(/C=N/N2CCOCC2)cc1COc1ccc(F)cc1 do in these assays?
TDP-43 yeast inh: inconclusive; aSyn rescue: 3%; Abeta yeast res: inactive; FUS yeast rescue: inactive

How did COc1ccccc1-c1oc2ccccc2c1C#CCO do in these assays?
TDP-43 yeast inh: -3%; aSyn rescue: -2%; Abeta yeast res: inactive; FUS yeast rescue: inactive
